Data taken from PubChem BioAssay (Tox21).
Inconclusive results are not listed. The source made the active and inactive calls. Unless noted, calls come from the whole dose curve; as a rule, active = well fitted curve in the direction sought with a large enough effect in the repeat runs; inconclusive = weak or mixed curves; inactive = no such curve, though single readings can be large; an effect the other way counts as inactive or inconclusive.

Legend:
[1] = molecular target: Aryl hydrocarbon receptor (Homo sapiens) (UniProt P35869); test: qHTS assay to identify small molecule that activate the aryl hydrocarbon receptor (AhR) signaling pathway (AID 743085); note: nearly all actives have a fitted effect of over 15% in size; note: potency is the fitted concentration of half-maximal effect;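 for activation: HG2L7.5c1 human HepG2 liver cells with stably integrated DRE-driven firefly reporter; series mostly up to about 70 µM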
Aryl hydrocarbon receptor (Homo sapiens), sequence (P35869 whole entry, looked up): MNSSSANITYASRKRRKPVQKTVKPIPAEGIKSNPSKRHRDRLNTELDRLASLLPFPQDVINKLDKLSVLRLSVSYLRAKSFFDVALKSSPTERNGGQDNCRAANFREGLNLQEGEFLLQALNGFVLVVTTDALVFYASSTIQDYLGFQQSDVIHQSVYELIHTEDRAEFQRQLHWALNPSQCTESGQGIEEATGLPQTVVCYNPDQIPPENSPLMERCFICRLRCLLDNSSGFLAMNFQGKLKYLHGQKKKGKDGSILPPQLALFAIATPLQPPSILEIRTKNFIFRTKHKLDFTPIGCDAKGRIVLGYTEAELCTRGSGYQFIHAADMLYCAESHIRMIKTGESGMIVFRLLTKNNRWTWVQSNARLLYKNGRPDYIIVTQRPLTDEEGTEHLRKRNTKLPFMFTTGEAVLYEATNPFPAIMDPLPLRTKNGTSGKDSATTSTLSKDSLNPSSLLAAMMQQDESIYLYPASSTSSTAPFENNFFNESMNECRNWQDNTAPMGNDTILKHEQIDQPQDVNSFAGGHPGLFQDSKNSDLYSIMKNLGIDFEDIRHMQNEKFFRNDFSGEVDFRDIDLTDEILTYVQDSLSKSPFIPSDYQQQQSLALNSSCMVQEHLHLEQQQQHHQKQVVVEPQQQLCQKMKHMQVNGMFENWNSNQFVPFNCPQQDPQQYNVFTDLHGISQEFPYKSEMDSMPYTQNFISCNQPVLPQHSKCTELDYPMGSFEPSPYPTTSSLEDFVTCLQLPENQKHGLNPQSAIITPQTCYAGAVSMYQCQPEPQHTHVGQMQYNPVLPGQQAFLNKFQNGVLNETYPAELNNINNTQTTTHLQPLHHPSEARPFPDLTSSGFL
Outline: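 A multiplexed format paired cell viability (CellTiter-Fluor fluorescence) with AhR-dependent luciferase output (ONE-Glo luminescence) in the same wells of HepG2 DRE-luc cells after 24 h compound exposure at 37C.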

[2] = qHTS assay to identify small molecule that activate the aryl hydrocarbon receptor (AhR) signaling pathway - cell viability counter screen (AID 743086);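 note: HepG2 liver cells carrying the AhR DRE luciferase reporter; series mostly up to about 70 µM; nearly all actives have a fitted effect of over 45% in size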
Outline: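 HepG2-AhR-luc (HG2L7.5c1) cells, 4000/well, were preincubated 5 h at 37C, exposed to compound in qHTS format for 24 hr at 37C, then given CellTiter-Fluor for 30 min; viability was read as fluorescence in the reporter wells.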

[3] = molecular target: Peroxisome proliferator-activated receptor gamma (Homo sapiens) (UniProt P37231); test: qHTS assay to identify small molecule agonists of the peroxisome proliferator-activated receptor gamma (PPARg) signaling pathway (AID 743094; active = well fitted activation curve with a large enough effect in the signal ratio in the repeat runs, not every such curve was filed as active; the % refers to the signal ratio)
Peroxisome proliferator-activated receptor gamma (Homo sapiens), sequence (P37231 whole entry, looked up): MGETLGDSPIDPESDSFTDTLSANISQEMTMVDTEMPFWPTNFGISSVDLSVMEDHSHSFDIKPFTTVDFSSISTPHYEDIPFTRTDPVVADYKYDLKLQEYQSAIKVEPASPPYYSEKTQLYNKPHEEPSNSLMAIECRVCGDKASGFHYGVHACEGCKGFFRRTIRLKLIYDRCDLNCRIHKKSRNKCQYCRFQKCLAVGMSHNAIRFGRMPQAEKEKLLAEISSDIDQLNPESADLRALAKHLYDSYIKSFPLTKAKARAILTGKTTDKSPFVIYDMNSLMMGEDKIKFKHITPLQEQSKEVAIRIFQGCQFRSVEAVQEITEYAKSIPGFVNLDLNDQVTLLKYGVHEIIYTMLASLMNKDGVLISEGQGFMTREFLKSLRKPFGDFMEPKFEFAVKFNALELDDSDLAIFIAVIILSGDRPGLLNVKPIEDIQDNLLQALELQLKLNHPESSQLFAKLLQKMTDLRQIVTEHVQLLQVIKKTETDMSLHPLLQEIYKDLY
Outline: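 Cell-based bla reporter, HEK293H background, PPARg-driven UAS. Pre-incubation 5 h, 37C, 5% CO2. Compound 17 h, 37C. Substrate 1 h RT; fluorescence.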

[4] = molecular target: Peroxisome proliferator-activated receptor gamma (Homo sapiens) (UniProt P37231); test: qHTS assay to identify small molecule antagonists of the peroxisome proliferator-activated receptor gamma (PPARg) signaling pathway (AID 743191; calls by dose curve; note: series mostly up to about 63 µM; nearly all actives have a fitted effect of over 30% in size)
Outline: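 GeneBLAzer PPARg UAS-bla HEK293H cells carrying a UAS-driven beta-lactamase reporter were plated at 3000 cells/well, preincubated 5 h at 37C, then given compound for 17 h at 37C; LiveBLAzer B/G FRET substrate was read after 1 h at room temperature.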

[5] = qHTS assay to identify small molecule antagonists of the peroxisome proliferator-activated receptor gamma (PPARg) signaling pathway - cell viability counter screen (AID 743194); details: Potency: co-treated with 50 nM rosiglitazone; note: nearly all actives have a fitted effect of over 55% in size
Outline: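 PPARg-UAS-bla HEK293H cells were plated, rested 5 h at 37 C, then treated with compounds plus rosiglitazone (50 nM final) for 17 h at 37 C; viability was then read by CellTiter-Glo luminescence after 30 min at room temperature.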

[6] = qHTS assay for small molecule agonists of the antioxidant response element (ARE) signaling pathway (AID 743202; active = well fitted activation curve with a large enough effect in the signal ratio in the repeat runs, not every such curve was filed as active; the % refers to the signal ratio)
Outline: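 Following a 16 h, 37 C exposure of reporter HepG2 cells (ARE-driven beta-lactamase, 2,000 cells/well) to compounds, FRET substrate was applied for 2 h at room temperature and fluorescence intensity recorded.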

[7] = qHTS assay for small molecule agonists of the antioxidant response element (ARE) signaling pathway - cell viability counter screen (AID 743203; calls by dose curve; note: nearly all actives have a fitted effect of over 55% in size)
Outline: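 Measured in the same wells as the beta-lactamase ARE reporter, this read-out is CellTiter-Glo luminescence from HepG2 ARE-bla cells given compounds for 16 hrs.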

[8] = qHTS assay for small molecule activators of the heat shock response signaling pathway - cell viability counter screen (AID 743209); note: nearly all actives have a fitted effect of over 50% in size
Outline: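 Same-well multiplex: after 2.5 h room-temperature incubation with LiveBLAzer B/G substrate and fluorescence reading, CellTiter-Glo reagent was added to HSE-bla HeLa cells that had received compound for 5 h at 37 C; luminescence read after 30 min.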

[9] = qHTS assay for small molecule activators of the heat shock response signaling pathway (AID 743210; active = well fitted activation curve with a large enough effect in the signal ratio in the repeat runs, with a control signal flat, not every such curve was filed as active; the % refers to the signal ratio; note: series mostly up to about 63 µM)
Outline: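 Heat shock element–beta-lactamase HeLa reporter cells; qHTS with compounds for 5 h at 37 C; detection by FRET substrate fluorescence after 2.5 h at RT.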

[10] = qHTS assay to identify small molecule agonists of the peroxisome proliferator-activated receptor delta (PPARd) signaling pathway - cell viability counter screen (AID 743211); note: nearly all actives have a fitted effect of over 55% in size
Outline: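 Tox21 library compounds, delivered in DMSO, were incubated 17 h with PPARd-bla HEK293H cells; cytotoxicity was taken from CellTiter-Glo luminescence read 30 min after reagent addition.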

[11] = molecular target: Peroxisome proliferator-activated receptor delta (Homo sapiens) (UniProt Q03181); test: qHTS assay to identify small molecule agonists of the peroxisome proliferator-activated receptor delta (PPARd) signaling pathway (AID 743212; calls by dose curve)
Peroxisome proliferator-activated receptor delta (Homo sapiens), sequence (Q03181 whole entry, looked up): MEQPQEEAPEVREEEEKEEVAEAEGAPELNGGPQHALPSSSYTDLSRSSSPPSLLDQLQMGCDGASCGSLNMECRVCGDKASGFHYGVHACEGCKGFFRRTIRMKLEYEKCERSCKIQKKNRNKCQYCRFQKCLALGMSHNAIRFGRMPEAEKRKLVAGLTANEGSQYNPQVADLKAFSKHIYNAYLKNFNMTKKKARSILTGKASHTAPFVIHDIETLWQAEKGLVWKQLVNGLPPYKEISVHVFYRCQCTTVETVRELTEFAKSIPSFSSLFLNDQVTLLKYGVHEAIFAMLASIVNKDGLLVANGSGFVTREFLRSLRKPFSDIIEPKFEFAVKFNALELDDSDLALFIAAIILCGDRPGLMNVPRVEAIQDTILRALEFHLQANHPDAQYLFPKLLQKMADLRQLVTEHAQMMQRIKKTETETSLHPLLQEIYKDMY
Outline: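 Beta-lactamase reporter read by fluorescence (LiveBLAzer B/G FRET, 2 h, room temperature). Test agents, in DMSO, incubated at 37 C with PPARd-bla HEK293H cells.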

[12] = qHTS assay to identify small molecule antagonists of the peroxisome proliferator-activated receptor delta (PPARd) signaling pathway - cell viability counter screen (AID 743213); note: nearly all actives have a fitted effect of over 50% in size
Outline: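 PPARd-bla HEK293H cells (3000/well) got compound plus 300 nM L165041 agonist for 17 h at 37 C. Viability in the same wells came from CellTiter-Glo luminescence after 30 min at room temperature.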

[13] = molecular target: Peroxisome proliferator-activated receptor delta (Homo sapiens) (UniProt Q03181); test: qHTS assay to identify small molecule antagonists of the peroxisome proliferator-activated receptor delta (PPARd) signaling pathway (AID 743215; active = well fitted inhibition curve with a large enough effect in the signal ratio in the repeat runs, not every such curve was filed as active; the % refers to the signal ratio;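 note: cells stimulated with agonist L165041 at 300 nM final during compound exposure; series mostly up to about 62 µM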)
Outline: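 Fluorescence from cleaved LiveBLAzer B/G FRET substrate (2 h, room temperature) reports PPARd-driven beta-lactamase in HEK293H UAS-bla cells. Cells had been treated 17 h at 37 C with compound plus 300 nM final L165041.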

[14] = qHTS assay to identify small molecule agonists of the farnesoid-X-receptor (FXR) signaling pathway - cell viability counter screen (AID 743218); note: nearly all actives have a fitted effect of over 45% in size
Outline: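 Readout: CellTiter-Glo luminescence, 30 min RT, multiplexed after the FXR-bla FRET reading. HEK 293T FXR-UAS-bla cells received compound 5 h post-plating and were incubated 16 h at 37 C.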

[15] = qHTS assay to identify small molecule antagonists of the farnesoid-X-receptor (FXR) signaling pathway - cell viability counter screen (AID 743221; active = well fitted cell-killing curve with a large enough effect in the repeat runs, not every such curve was filed as active; note: nearly all actives have a fitted effect of over 50% in size)
Outline: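 Cytotoxicity is taken from ATP luminescence (CellTiter-Glo, 30 min, room temperature) in FXR-bla HEK 293T cells previously incubated 16 h at 37 C with compound and chenodeoxycholic acid at 50 uM final.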

[16] = molecular target: Vitamin D3 receptor (Homo sapiens) (UniProt P11473); test: qHTS assay to identify small molecule agonists of the vitamin D receptor (VDR) signaling pathway (AID 743222; calls by dose curve)
Vitamin D3 receptor (Homo sapiens), sequence (P11473 whole entry, looked up): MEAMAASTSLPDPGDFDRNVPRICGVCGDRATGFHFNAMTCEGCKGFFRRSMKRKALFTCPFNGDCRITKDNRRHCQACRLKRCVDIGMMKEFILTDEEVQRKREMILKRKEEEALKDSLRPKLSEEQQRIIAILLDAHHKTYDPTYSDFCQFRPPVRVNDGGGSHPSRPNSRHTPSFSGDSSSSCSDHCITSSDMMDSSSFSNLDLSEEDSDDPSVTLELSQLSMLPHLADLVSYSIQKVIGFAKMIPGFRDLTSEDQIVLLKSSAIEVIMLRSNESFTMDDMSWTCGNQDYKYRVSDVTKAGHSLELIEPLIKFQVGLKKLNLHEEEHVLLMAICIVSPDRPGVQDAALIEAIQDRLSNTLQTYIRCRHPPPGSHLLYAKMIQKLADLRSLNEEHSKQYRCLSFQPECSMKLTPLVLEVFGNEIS
Outline: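 Following 4 h attachment at 37C, VDR-bla cells (2,000 per well) received DMSO-dissolved compounds or controls. After 16 h incubation, LiveBLAzer B/G FRET substrate was added and fluorescence read 2 h later at room temperature.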

[17] = molecular target: Vitamin D3 receptor (Homo sapiens) (UniProt P11473); test: qHTS assay to identify small molecule antagonists of the vitamin D receptor (VDR) signaling pathway (AID 743223; active = well fitted inhibition curve with a large enough effect in the signal ratio in the repeat runs, not every such curve was filed as active; the % refers to the signal ratio)
Outline: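 Quantitative HTS in VDR-bla reporter cells stimulated with 1alpha,25-dihydroxyvitamin D3, 3 nM final. Compound exposure 16 h, 37C, 5% CO2. Read-out: beta-lactamase FRET substrate fluorescence, 2 h RT.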

[18] = qHTS assay to identify small molecule agonists of the vitamin D receptor (VDR) signaling pathway - cell viability counter screen (AID 743224); note: series mostly up to about 63 µM; nearly all actives have a fitted effect of over 50% in size
Outline: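 In parallel with the bla FRET readout, cytotoxicity toward VDR-bla cells after 16 h compound exposure was assessed by CellTiter-Glo, with luminescence recorded after a 30 min room-temperature incubation.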

[19] = molecular target: Bile acid receptor (Homo sapiens) (UniProt Q96RI1); test: qHTS assay to identify small molecule antagonists of the farnesoid-X-receptor (FXR) signaling pathway (AID 743217; active = well fitted inhibition curve with a large enough effect in the signal ratio in the repeat runs, not every such curve was filed as active; the % refers to the signal ratio)
Bile acid receptor (Homo sapiens), sequence (Q96RI1 whole entry, looked up): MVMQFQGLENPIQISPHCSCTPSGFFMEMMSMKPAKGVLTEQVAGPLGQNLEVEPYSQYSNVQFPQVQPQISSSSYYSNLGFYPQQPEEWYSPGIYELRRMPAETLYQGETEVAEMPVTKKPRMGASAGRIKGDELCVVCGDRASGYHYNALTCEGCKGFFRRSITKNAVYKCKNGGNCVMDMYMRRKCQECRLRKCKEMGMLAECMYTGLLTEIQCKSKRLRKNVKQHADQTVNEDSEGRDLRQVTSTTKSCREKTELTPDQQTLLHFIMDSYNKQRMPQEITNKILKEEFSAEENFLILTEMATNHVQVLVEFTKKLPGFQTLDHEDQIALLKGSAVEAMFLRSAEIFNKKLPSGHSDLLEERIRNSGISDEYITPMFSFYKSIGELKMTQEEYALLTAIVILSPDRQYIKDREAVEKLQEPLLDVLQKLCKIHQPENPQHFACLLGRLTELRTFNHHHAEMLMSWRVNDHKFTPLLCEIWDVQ
Outline: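 FRET fluorescence after 2 h room-temperature LiveBLAzer loading gives the readout. Prior step: FXR-bla HEK 293T cells, seeded and incubated 5 h, received test compounds plus 50 uM final CDCA for 16 h at 37 °C.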

[20] = molecular target: Bile acid receptor (Homo sapiens) (UniProt Q96RI1); test: qHTS assay to identify small molecule agonists of the farnesoid-X-receptor (FXR) signaling pathway (AID 743220; active = well fitted activation curve with a large enough effect in the signal ratio in the repeat runs, not every such curve was filed as active; the % refers to the signal ratio)
Outline: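 FXR-UAS-bla HEK 293T cells carrying a UAS-driven beta-lactamase reporter were plated for 5 h at 37C/5% CO2, then exposed to DMSO-dissolved Tox21 10K compounds for 16 h at 37C. A LiveBLAzer B/G FRET substrate was loaded for 2 h at room temperature before fluorescence reading.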
% is set by controls: 0 for no effect and ±100 for the full control effect.

CC1NCCOC1c1ccccc1 (stereo unspecified)
inactive: Potency [1] | Potency [2] | outcome [3] | Potency [4] | Potency [5] | Potency [6] | Potency [7] | Potency [8] | Potency [9] | Potency [10] | outcome [11] | Potency [12] | Potency [13] | Potency [14] | Potency [15] | outcome [16] | outcome [17] | Potency [18]

CC(=O)CN(CC(C)=O)N=O
inactive: Potency [1] | Potency [2] | outcome [3] | Potency [4] | Potency [5] | Potency [6] | Potency [7] | Potency [8] | Potency [9] | Potency [10] | outcome [11] | Potency [12] | Potency [13] | Potency [14] | Potency [18]

Cc1ccc2c(c1)C1CN(C)CCC1N2 (stereo unspecified)
inactive: Potency [1] | Potency [2] | outcome [3] | Potency [4] | Potency [5] | Potency [6] | Potency [7] | Potency [8] | Potency [9] | Potency [10] | outcome [11] | Potency [12] | outcome [19] | Potency [14] | outcome [20] | outcome [16]

Clc1cc2c(cc1Cl)Oc1cc(Cl)c(Cl)cc1O2
active: Potency [1] 1.1 nM
inactive: viability change, negative = cytotoxic [2] -4.26% [at 0.341 µM] | activation [3] -9.85% [at 0.285 µM] | ratio activity, negative = inhibition [4] -3.27% [at 0.275 µM] | activity change, negative = cytotoxicity [5] 15.5% [at 0.275 µM, co-treated with 50 nM rosiglitazone] | viability change, negative = cytotoxic [7] -8.47% [at 0.338 µM] | activity change, negative = cytotoxicity [8] -11.9% [at 0.275 µM] | activation [9] -0.0962% [at 0.275 µM] | activity change, negative = cytotoxicity [10] -2.8% [at 0.275 µM] | activation [11] 7.23% [at 0.275 µM] | viability change, negative = cytotoxic [12] -3.41% [at 0.278 µM] | ratio activity, negative = inhibition [13] -14.9% [at 0.278 µM] | activity change, negative = inhibition [19] -0.544% [at 0.275 µM] | viability change, negative = cytotoxic [14] -3.37% [at 0.275 µM] | activation [16] 3.98% [at 0.275 µM] | activity change, negative = inhibition [17] -1.31% [at 0.281 µM] | activity change, negative = cytotoxicity [18] -0.698% [at 0.275 µM]

CC(C)(O)C(Cl)(Cl)Cl
inactive: Potency [1] | Potency [2] | outcome [3] | Potency [4] | Potency [5] | Potency [6] | Potency [7] | Potency [8] | outcome [11] | Potency [12] | outcome [19] | Potency [14] | Potency [15] | outcome [16]

CN(C)C(=O)Oc1cc(OC(=O)N(C)C)cc(C(O)CNC(C)(C)C)c1 (stereo unspecified)
inactive: Potency [1] | Potency [2] | outcome [3] | Potency [4] | Potency [5] | Potency [6] | Potency [7] | Potency [8] | Potency [10] | outcome [11] | Potency [12] | Potency [13] | outcome [19] | Potency [14] | outcome [20] | Potency [15] | outcome [17] | Potency [18]

CCN(CC)CCOC(=O)C(O)(c1ccccc1)c1ccccc1
inactive: Potency [1] | Potency [2] | outcome [3] | Potency [4] | Potency [5] | Potency [7] | Potency [8] | Potency [9] | Potency [10] | outcome [11] | Potency [12] | Potency [13] | outcome [19] | Potency [14] | outcome [20] | Potency [15]

C=C(C)[C@H]1CN[C@H](C(=O)O)[C@H]1CC(=O)O
inactive: Potency [1] | Potency [2] | outcome [3] | Potency [4] | Potency [5] | Potency [6] | Potency [7] | Potency [8] | Potency [9] | Potency [10] | outcome [11] | Potency [12] | Potency [13] | Potency [14] | Potency [15] | outcome [17] | Potency [18]
